From PubChem
Measles CPE = compounds protecting cells from measles virus cytopathic effect, primary screen, measles RdRp inhibitor project, single point, MLSMR library, absorbance; Measles virus-infected cells, CPE protection; protection (pct of control), % at 4 µM; 140,000 tested, 1.5% active; AID 841, 2007; in the data active = protection mostly above about 24%, no sharp cut-off; inactive = mostly below about 26%
CYP2C9 inhib = blockers of cytochrome P450 2C9 activity – biochemical, luminescence, ADME assay, primary screen. P11712. CYP2C9 Supersomes, luciferin-H conversion. inhibition, % at 5 µM. 96,000 tested, 20% active. AID 777, 2007;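 active = blocking of liver enzyme CYP2C9 beyond about 50% at 5 µM, limit read from the data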
CYP2C19 inh = blockers of cytochrome P450 2C19 activity – biochemical, luminescence, ADME assay, primary screen. 96,000 tested, 21% active. CYP2C19 Supersomes, luciferin-H EGE luminescence, 30 min. inhibition, % at 5 µM;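 active = CYP2C19 inhibition above a set limit at 5 µM in the primary screen, cut at about 50% in these data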;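 also: plate controls were negative control wells for no effect and 2.5 mM tranylcypromine positive control for full effect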
Target sequence (P33261 whole entry, looked up): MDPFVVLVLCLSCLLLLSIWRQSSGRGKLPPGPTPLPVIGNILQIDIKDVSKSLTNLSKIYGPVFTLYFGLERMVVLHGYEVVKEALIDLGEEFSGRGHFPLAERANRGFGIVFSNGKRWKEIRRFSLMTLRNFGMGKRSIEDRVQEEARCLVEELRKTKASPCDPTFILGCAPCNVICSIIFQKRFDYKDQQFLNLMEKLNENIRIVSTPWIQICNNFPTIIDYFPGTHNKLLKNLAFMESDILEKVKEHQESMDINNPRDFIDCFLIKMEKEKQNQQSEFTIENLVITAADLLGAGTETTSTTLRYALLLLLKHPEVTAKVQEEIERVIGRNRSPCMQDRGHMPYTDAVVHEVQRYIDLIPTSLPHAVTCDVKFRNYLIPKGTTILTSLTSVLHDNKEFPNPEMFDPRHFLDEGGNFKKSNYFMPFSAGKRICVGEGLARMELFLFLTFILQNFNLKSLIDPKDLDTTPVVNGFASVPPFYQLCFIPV
CYP2C9 activ = human CYP2C9 activators, primary screen, biochemical, luminescence; activation factor at 5 µM; AID 1024, 2008; recombinant CYP2C9, luciferin-H conversion; active compounds read high; factor 1 = untreated enzyme, 0 = blocked; 96,000 tested, 1.4% active; Cytochrome P450 2C9 (Homo sapiens), P11712;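 active = activation factor of 2 or more for CYP2C9 at a 5 µM dose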;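 also: 0 = sulfaphenazole-blocked wells and 1 = vehicle-only wells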
CYP2C19 act = human CYP2C19 activators, primary screen, biochemical, luminescence; recombinant CYP2C19, luciferin-H EGE luminescence; active compounds read high; 0 = fully inhibited enzyme, 1 = untreated enzyme; AID 1025, 2008; Cytochrome P450 2C19 (Homo sapiens), P33261; 96,000 tested, under 10 active; activation factor at 5 µM;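 active = activation factor of at least 2 at 5 µM in the primary screen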;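 also: 0 = wells with 2.5 mM tranylcypromine and 1 = vehicle-only wells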
Numbers without * were called inactive; . = no result given. This is a sample that favours compounds with a hit; in the whole collection about 22% have one here.

SMILES | Measles CPE | CYP2C9 inhib | CYP2C19 inh | CYP2C9 activ | CYP2C19 act
CCn1ncc(C2=NOC(C(=O)Nc3cnn(C45CC6CC(CC(C6)C4)C5)c3)C2)c1C (stereo unspecified) | 4.8 | 11.4 | 10.3 | 0.9 | 0.9
CC(=O)c1cc2c(cc1NC(=O)C1CC=CCC1C(=O)O)OCO2 (stereo unspecified) | 7.8 | 74.5* | -1.3 | 0.3 | 1
O=c1sc2ccccc2n1COc1ccccc1 | . | 58.6* | 89.0* | 0.4 | 0.1
O=c1[nH][nH]c(-c2ccccc2O)c1C(C[N+](=O)[O-])c1ccc(Cl)cc1Cl (stereo unspecified) | 26.6 | . | . | . | .
N#Cc1ccccc1Cn1cc(/C=C/[N+](=O)[O-])c2ccccc21 | 1.1 | . | . | . | .
Cc1sc2nc(CSc3nnc(Cc4cccs4)n3C3CCCCC3)[nH]c(=O)c2c1C | 2.1 | 24.2 | 30.0 | 0.8 | 0.7
Cc1ccc(-c2ccc(S(=O)(=O)N3CCN(C)CC3)cc2)cc1 | 8.6 | 51.6* | 16.4 | 0.5 | 0.8
COc1ccc(OC)c(C2=NOC(C(=O)N3CCCc4ccccc43)C2)c1 (stereo unspecified) | 52.0* | -139.5 | 40.8 | 2.4* | 0.6
Cc1ccc(S(=O)(=O)N(C)CCCC(=O)NCc2ccc3c(c2)OCO3)cc1 | 5.7 | 75.6* | 82.3* | 0.2 | 0.2
CCOC(=O)C1(S(=O)(=O)c2ccc(Cl)cc2)CCN(Cc2ccc(C)cc2)CC1 | 22.6 | 99.4* | 91.5* | 0 | 0.1
CCOC(=O)C1=C(C)N=c2s/c(=C\c3ccc(OC(C)=O)c(OCC)c3)c(=O)n2C1/C=C/c1ccccc1 (stereo unspecified) | 8.1 | 71.9* | 39.1 | 0.3 | 0.6
COc1ccccc1-c1noc(CCC(=O)Nc2cccc(C(F)(F)F)c2)n1 | 13.5 | . | . | . | .
O=C(O)CCC(=O)NNC(=O)CCCOc1ccc(Cl)cc1Cl | 4.8 | -24.6 | -20.6 | 1.2 | 1.2
O=C(CSc1nnc(-c2n[nH]c3ccccc23)n1-c1ccccc1)Nc1ccccc1Cl | 0.4 | . | . | . | .
CC(=NC1CC1)c1c(-c2ccccc2)[nH]n(-c2nc3ccccc3s2)c1=O | 18.3 | 28.1 | -6.2 | 0.7 | 1.1
CCCCNC(=O)c1onc(CSc2cccc3ccccc23)c1C(=O)O | 15.3 | 96.8* | 57.7* | 0 | 0.4
COc1ccccc1CNc1nc2nc3c(c(=O)n2[nH]1)CCC3 | 3.4 | 75.5* | 27.8 | 0.2 | 0.7
CCOc1ccc(N(CC(=O)Nc2cccc(F)c2)S(=O)(=O)c2c(C)noc2C)cc1 | 7.2 | 28.1 | 13.4 | 0.7 | 0.9
O=C1c2ccccc2C(=O)c2cc(NC(=O)C3CC3)ccc21 | 7.8 | . | . | . | .
Cc1cccc(N2CCN(S(=O)(=O)c3ccc4c(c3)CCN4C(=O)CCC(=O)O)CC2C)c1 (stereo unspecified) | 7.2 | 32.1 | 13.4 | 0.7 | 0.9
CC(C(=O)N1CCN(c2ccc(Cl)cc2)CC1)c1ncc(C(F)(F)F)cc1Cl (stereo unspecified) | 9.1 | 28.8 | 52.2* | 0.7 | 0.5
O=C(/C(Br)=C/Nc1cc(Cl)ccc1Cl)C(F)(F)F | 6.8 | . | . | . | .
CC1(C)CC(=O)c2cc3c(nc2C1)CC(C)(C)CC3=O | 5.8 | . | . | . | .
CCCCc1nc(SCC(=O)Nc2cc(C)on2)n[nH]1 | 0.7 | 60.7* | 53.4* | 0.4 | 0.5
O=C1c2cnc3nc(SCc4ccc(Cl)cc4)nn3c2CC2c3ccccc3CCN12 (stereo unspecified) | 6.3 | 50.6* | -3.8 | 0.5 | 1
SMILES | Measles CPE | CYP2C9 inhib | CYP2C19 inh | CYP2C9 activ | CYP2C19 act
O=c1[nH]c2cc3c(cc2cc1C(c1nnnn1CC1CCCO1)N1CCCCCC1)OCCO3 (stereo unspecified) | 6.6 | 78.7* | 6.9 | 0.2 | 0.9
COC(=O)c1noc(-c2ccc(C)cc2)n1 | 16.8 | -11.1 | -5.1 | 1.1 | 1.1
CCCS/C(N)=N/N=C/c1ccccc1O | 3.0 | 59.1* | 78.9* | 0.4 | 0.2
COc1ccc(OCC(=O)N2CCN(C(=O)c3cccc4ccccc34)CC2)cc1 | 13.3 | 3.2 | 1.9 | 1 | 1
COC(=O)c1ccccc1N1C(=O)[C@@H]2C(c3ccc(Br)cc3)=NO[C@@H]2C1=O | 18.0 | 45.9 | 99.3* | 0.5 | 0
COc1ccc(OC)c(NC(=O)C(Sc2ccccc2)c2ccccc2)c1 (stereo unspecified) | 7.5 | 7.3 | 56.1* | 0.9 | 0.4
CCCCNc1ncnc2c1cnn2-c1ccc(Cl)cc1 | 10.3 | 70.4* | 28.4 | 0.3 | 0.7
O=C(NCc1ccccc1)c1cc(-c2ccco2)on1 | 1.6 | -51.7 | 22.3 | 1.5 | 0.8
CCOC(=O)N1CCN(C(=O)CSc2nnc(-c3cccc(OC)c3)o2)CC1 | 5.3 | 54.5* | 40.3 | 0.5 | 0.6
O=C(NC(=S)Nc1ncc(Br)cc1Br)c1cncc(Br)c1 | 39.8* | -11.4 | -14.3 | 1.1 | 1.1
CC(=O)NC(C1C(=O)CC(C)(C)CC1=O)(C(F)(F)F)C(F)(F)F | 11.6 | 26.5 | -22.6 | 0.7 | 1.2
CCn1c(SCC(=O)NCC2CCCO2)nnc1-c1c[nH]c2ccccc12 (stereo unspecified) | 5.3 | -58.6 | 12.3 | 1.6 | 0.9
CCC(=O)N1CCc2cc(S(=O)(=O)Nc3ccc4c(c3)OCCO4)ccc21 | 3.7 | 58.5* | 33.3 | 0.4 | 0.7
O=C(COc1ccccc1N1C(=O)c2ccccc2C1=O)c1ccc(Cl)cc1 | 4.3 | 2.5 | 6.9 | 1 | 0.9
O=C(CSc1ncn[nH]1)NCCC(c1ccccc1)c1ccccc1 | 16.2 | 65.4* | 82.6* | 0.3 | 0.2
CC(=O)Nc1nc(SCCCc2ccccc2)n[nH]1 | 6.9 | 18.8 | 80.4* | 0.8 | 0.2
COC(=O)C(C)Sc1nc2c(c(=O)[nH]c(=O)n2C)n1CCCc1ccccc1 (stereo unspecified) | 1.4 | 14.7 | 29.6 | 0.9 | 0.7
COc1ccc(C(=O)Nc2ccc(S(=O)(=O)Nc3nccc(C)n3)cc2)cc1OC | 9.9 | 6.2 | -19.8 | 0.9 | 1.2
COCCn1c(SCC(=O)N2CCCc3ccccc32)nc2c(c1=O)SC(C)C2 (stereo unspecified) | 4.0 | 95.4* | 33.6 | 0 | 0.7
COC(=O)C1=C(C)NC(=O)/C1=C\c1cc(C)n(-c2c(C)cccc2C)c1C | 11.1 | 55.9* | 43.7 | 0.4 | 0.6
CCCNC(=O)C(=O)N/N=C/c1cccs1 | 50.1* | . | . | . | .
COc1ccc(-c2nc(C)sc2C)cc1 | 5.1 | . | . | . | .
CCCC(=O)OCCn1c(Br)nc2c1c(=O)[nH]c(=O)n2C | 34.8* | . | . | . | .
O=C(CCCCCN1C(=O)c2ccccc2C1=O)Nc1ccccc1 | 25.9 | 58.3* | 64.5* | 0.4 | 0.4
O=C(NCCCn1ccnc1)c1ccccc1NS(=O)(=O)c1ccc(F)c(F)c1 | 21.6 | 99.5* | 99.2* | 0 | 0
COc1cccc(C(C)NC(=O)Nc2cccc(C(F)(F)F)c2)c1 (stereo unspecified) | 4.1 | 45.6 | 67.3* | 0.5 | 0.3
